From PubChem BioAssay (Tox21)
Results filed as inconclusive are left out. The source made the active and inactive calls. Calls follow the shape of the dose curve; as a rule, active = well fitted cell-killing curve with a large enough effect in the repeat runs; inconclusive = weak or mixed curves, or effect the other way; inactive = flat fitted curve, though single readings scatter.

test: qHTS assay to identify small molecule antagonists of the androgen receptor (AR) signaling pathway using the MDA cell line in the presence of 0.5 nM R1881 - cell viability counter screen (AID 1259242); conditions: MDA-kb2 viability, CellTiter-Fluor protease fluorescence, 16 h; series mostly up to 92.4 µM; viability change, negative = cytotoxic: at the top concentration; also: nearly all actives have a fitted effect of over 45% in size
Source text: U.S. Tox21 Program National Center for Advancing Translational Sciences [NCATS] NIH Chemical Genomics Center [NCGC] U.S. Environmental Protection Agency [EPA] National Institutes of Environmental Health Sciences [NIEHS] National Toxicology Program [NTP] U.S. Food and Drug Administration [FDA] Tox21 Assay Overview: Androgen receptor (AR) is an important member of the nuclear receptor family. Its signaling plays a critical role in AR-dependent prostate cancer and other androgen related diseases. Considerable attention has been given in the past decades to develop methods to study and screen for the environmental chemicals that have the potential to interfere with metabolic homeostasis, reproduction, developmental and behavioral functions. Therefore AR binding assay for screening androgen antagonists can be used to identify potential endocrine disruptors. MDA-kb2 cells (from ATCC, deposited by Wilson et al.) were used to screen for AR inhibitors against Tox21 compound libraries. These cells are human breast carcinoma cells that were stably transfected with a luciferase reporter gene under control of the MMTV promoter that contains response elements for both androgen receptor (AR) and glucocorticoid receptor (GR). The current screening for identification of AR inhibitors against Tox21 libraries used lower concentration of (0.5 nM) R1881 as a stimulator. The cytotoxicity of the Tox21 compound libraries against MDA-kb2 cell line was tested by measuring live-cell protease activity using CellTiter-Fluor assay in the same wells.
Tox21 Assay Protocol Summary: MDA-kb2 cells (cells cultured without CO2) were dispensed at 3,000 cells/well in 4 uL of culture medium into white wall/solid-bottom 1536-well plates (Corning Life Sciences, Corning, NY) using a Multidrop Combi (ThermoFisher Scientific, Waltham, MA) dispenser. After the assay plates were incubated at a 37C and 0% CO2 for 5 hr, 23 nL of compounds dissolved in DMSO, positive controls or DMSO only was transferred to the assay plate by a Pintool station (Kalypsys, San Diego, CA). The transfer of compounds was followed by the addition of 1 uL of 0.5 nM (final concentration) agonist (R1881)/culture medium using a Flying Reagent Dispenser (FRD, Aurora Discovery, San Diego, CA). The plates were incubated at 37C and 0% CO2 for 16 hr. For cytotoxicity assay, 1 uL of CellTiter-Fluor reagent (Promega Corporation, Madison, WI) was added to each well using the FRD and after 30 min incubation at 37C and 0% CO2, The fluorescence intensity was measured using ViewLux plate reader (PerkinElmer, Shelton, CT).
% is scaled to controls: 0 for no effect and ±100 for the full control effect.

Q: With CNc1cnn(-c2cccc(C(F)(F)F)c2)c(=O)c1Cl as the compound, how does the outcome read?
A: inactive

Q: With C=CC(=O)OCC(CC)CCCC (stereo not given) as the compound, how does the outcome read?
A: inactive

Q: Which outcome does the source give for Clc1cnc(Oc2ccc(Oc3ncc(Cl)cc3Cl)cc2)c(Cl)c1 here?
A: inactive

Q: Which outcome does the source give for CC(C)c1cccc(C(C)C)c1O here?
A: inactive

Q: For Cc1cccc(N)c1C, which outcome is on record?
A: inactive

Q: For Nc1nc(N)nc(NC2CC2)n1, which outcome is on record?
A: inactive

Q: Which outcome does the source give for C=CC#N here?
A: inactive

Q: For CN(C)CCC#N, which outcome is on record?
A: inactive

Q: Which outcome does the source give for C/C=C/c1ccc2c(c1)OCO2 here?
A: inactive

Q: With O=[N+]([O-])c1ccc(Cl)cc1 as the compound, how does the outcome read?
A: inactive

Q: With c1ccc2c(c1)CCCC2 as the compound, how does the outcome read?
A: inactive

Q: With Sc1ccccc1 as the compound, how does the outcome read?
A: inactive

Q: With O=C(O)CCCc1ccc(N(CCCl)CCCl)cc1 as the compound, how does the outcome read?
A: inactive

Q: Which outcome does the source give for Cc1ccc(O)c(C)c1 here?
A: inactive

Q: Which “viability change, negative = cytotoxic” value does the source give for Nc1ncc([N+](=O)[O-])s1 here?
A: -4.18% (inactive)

Q: Which outcome does the source give for C=CCN=C=S here?
A: inactive

Q: Which “viability change, negative = cytotoxic” value does the source give for C=C(C)C(=O)OCC(CC)CCCC (stereo not given) here?
A: 3.1% (inactive)

Q: For CCOC(=O)CC(SP(=O)(OC)OC)C(=O)OCC (stereo not given), which outcome is on record?
A: inactive

Q: For CCOP(=S)(OCC)Oc1cc(C)nc(C(C)C)n1, which outcome is on record?
A: inactive

Q: For C[C@H]1C(=O)O[C@@H]2CCN3CC=C(COC(=O)[C@](C)(O)[C@]1(C)O)[C@H]23, which outcome is on record?
A: inactive

Q: Which outcome does the source give for CNCC(O)c1ccc(O)cc1 (stereo not given) here?
A: inactive

Q: For CC(=O)C1CCOC1=O (stereo not given), which outcome is on record?
A: inactive

Q: With O=[N+]([O-])c1cc([As](=O)(O)O)ccc1O as the compound, how does the outcome read?
A: inactive

Q: With COP(=S)(OC)Oc1ccc(SC)c(C)c1 as the compound, how does the outcome read?
A: inactive

Q: With CC[N+](=O)[O-] as the compound, how does the outcome read?
A: inactive

Q: With O=C/C=C/c1ccccc1 as the compound, how does the outcome read?
A: inactive

Q: For Cc1cccc(C)c1N, which outcome is on record?
A: inactive

Q: For CNC(=O)Oc1cccc2ccccc12, which outcome is on record?
A: inactive

Q: Which outcome does the source give for CCCCC(CC)C(=O)Cl (stereo not given) here?
A: inactive

Q: With O=C(O)COc1ccccc1 as the compound, how does the outcome read?
A: inactive

Q: For CC12CC1(C)C(=O)N(c1cc(Cl)cc(Cl)c1)C2=O (stereo not given), which outcome is on record?
A: inactive

Q: With CNC(=O)O/N=C/C(C)(C)S(C)=O (stereo not given) as the compound, how does the outcome read?
A: inactive

Q: Which outcome does the source give for Cc1cccc(C)c1NC(=O)CN1CCCC1=O here?
A: inactive

Q: Which outcome does the source give for OCC(O)CCl (stereo not given) here?
A: inactive

Q: With O=P1(NCCCl)OCCCN1CCCl (stereo not given) as the compound, how does the outcome read?
A: inactive

Q: Which outcome does the source give for N#CN=C(N)N here?
A: inactive

Q: Which outcome does the source give for OCc1ccco1 here?
A: inactive

Q: With O=[N+]([O-])c1ccc(Cl)c(Cl)c1 as the compound, how does the outcome read?
A: inactive

Q: For Oc1ccc(Cl)cc1, which outcome is on record?
A: inactive

Q: For COC(C)(C)CCCC(C)C/C=C/C(C)=C/C(=O)OC(C)C (stereo not given), which outcome is on record?
A: inactive
